HCMV inh = inhibitors of human cytomegalovirus; activity change, negative = inhibition, % at 57.5 µM; HFF cells, HCMV-luciferase reporter, 72 h; hits give low values; AID 1259415; actives 4.5% (n = 410,000); in the data active = activity change below about -60%; inconclusive = no clear call, values can overlap the other calls; inactive = above about -39%
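HFF cells seeded 16 h at 37C, treated with compounds, infected with luciferase-reporter HCMV at MOI 1 PFU/cell; luciferase read at 72 h post infection, normalized to buffer-only and Salinomycin controls.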
Marburg entry inh = inhibitors of Marburg virus binding or cell entry. Potency, µM (titrated, usually from 37.8 µM), most hits filed as inhibitors. AID 540276. actives 1.8% (n = 300,000). Marburg virus pseudotyped entry inhibition, cell reporter; calls by dose curve; tested in HEK293 cells
Lassa entry inh = inhibitors of Lassa virus binding or cell entry. Potency, µM (top dose mostly 37.9 µM), actives largely listed as inhibitors. AID 540256. actives 1.2% (n = 300,000). Lassa virus pseudotype entry inhibition, cell reporter; calls by dose curve; tested in HEK293 cells; also: nearly all actives have a fitted effect of over 50% in size
FBPA Giardia inh = Giardia lamblia aldolase inhibition; A8B2U2; purified Giardia FBPA; Potency, µM (highest dose often 59.6 µM), usual class: inhibitors; actives 0.71% (n = 290,000); also: nearly all actives have a fitted effect of over 55% in size
Target sequence (A8B2U2 whole entry, looked up): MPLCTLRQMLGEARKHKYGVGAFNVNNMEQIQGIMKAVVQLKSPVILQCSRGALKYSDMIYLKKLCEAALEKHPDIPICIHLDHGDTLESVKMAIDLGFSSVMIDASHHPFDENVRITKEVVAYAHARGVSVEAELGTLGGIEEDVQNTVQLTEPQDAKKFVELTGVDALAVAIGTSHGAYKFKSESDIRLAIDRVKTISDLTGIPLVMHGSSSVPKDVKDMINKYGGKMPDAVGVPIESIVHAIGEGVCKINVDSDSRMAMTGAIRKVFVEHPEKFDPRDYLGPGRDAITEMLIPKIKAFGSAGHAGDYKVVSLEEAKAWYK
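Giardia FBPA (40 nM reagent) was preincubated 10 min at RT with compound (up to 57.5 uM final), then substrate plus GAPDH/TPI/NAD/arsenate coupling system with diaphorase/resazurin was added; resorufin fluorescence (525/598 nm) was read after 20 min.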
HCV inh = HCV inhibition; Huh7.5.1 HCVcc-Cre infection, luciferase reporter, 44 h; Potency, µM (highest dose often 41.8 µM), hits mostly inhibitors; actives 3.4% (n = 340,000); AID 651820
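Infectious HCV cell culture screen: compound-treated cells (1,000/well, pre-plated 4 h) are infected with HCVcc-Cre at roughly 0.5 moi and grown 44 h. Infection is quantified by luciferase signal after 15 min substrate incubation at room temperature.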
FMDV inh = foot and mouth disease virus antiviral activity | FMDV antiviral cell-based qHTS | Potency, µM (doses to about 57.9 µM), hits mostly inhibitors | actives 1.2% (n = 410,000); calls by dose curve; tested in HEK293T cells; also: read-out not given here; nearly all actives have a fitted effect of over 45% in size
Numbers stand for hits; [ ] = dose if it differs, or a comment. Only some compounds are listed: those with a hit (about 8.3% of all), similar ones and a draw of the others. Unless noted, calls follow the shape of the dose curve; as a rule, active = well fitted curve in the direction sought with a large enough effect; inconclusive = small, poorly fitted or top-dose-only effect, or another doubt; inactive = no such curve, though single readings can be large; an effect the other way counts as inactive or inconclusive.

`COc1ccc(Br)cc1C(=O)Nc1ccccc1N1CCCC1` gave HCMV inh inconclusive, HCV inh inconclusive and FMDV inh inactive.
For CCCSCC(=O)Nc1ncc2c(n1)-c1ccccc1CC2 the results were HCMV inh -95.3, Marburg entry inh inactive, Lassa entry inh inconclusive, FBPA Giardia inh inconclusive, HCV inh inactive and FMDV inh inactive.
COC(=O)N1C(=O)[C@@](c2ccccc2)(C2CCCC2)N1C(=O)OC was read as HCMV inh inactive, FBPA Giardia inh inactive, HCV inh inactive and FMDV inh 20µM.
COc1ccc(C2=CC(=O)C=CC2=O)cc1 was read as FBPA Giardia inh 16µM.
COc1cc2c(cc1OC)C1O[C@](CCCCN3C(=O)c4ccccc4C3=O)(C2)OC2=C1C(=O)OC1(CCCCC1)C2 was read as FBPA Giardia inh inactive[12.9 µM].
`Cc1nn(CC(=O)N2c3ccccc3NC(=O)C2(C)C)c(C)c1[N+](=O)[O-]` gave HCMV inh -82, FBPA Giardia inh inactive, HCV inh inactive and FMDV inh inactive.
COc1cccc(C(=O)Nc2ccccc2C(=O)N2CCCC2)c1 was read as HCMV inh inactive, Marburg entry inh inactive, Lassa entry inh inactive, FBPA Giardia inh inactive, HCV inh inactive and FMDV inh inactive.
For Cc1cc(NC(=O)CSc2nc(=O)cc(N)n2-c2ccc(Cl)cc2)no1 the results were HCMV inh -64.5, Marburg entry inh inactive, Lassa entry inh inactive, FBPA Giardia inh inactive, HCV inh inactive and FMDV inh inactive.
For O=C(Nc1ccccc1C(=O)N1CCCCCC1)c1ccccc1 the results were HCMV inh -64, Marburg entry inh inactive, Lassa entry inh inactive, FBPA Giardia inh inactive, HCV inh inactive and FMDV inh inactive.
For COc1cc2c(cc1NC(=O)CN(C)Cc1ccc(OC)c(OC)c1)oc1ccccc12 the results were HCMV inh inactive, Marburg entry inh inactive, FBPA Giardia inh inactive, HCV inh 3.5µM and FMDV inh inactive.
For CCCN1CCC(=O)N(CCSc2ccc(Br)cc2)CC1 the results were FBPA Giardia inh inactive.
Screening CC(=O)c1ccc(-c2c(C3C4C=CCCC4(C)C(=O)N3Cc3ccccc3)ccc3ccccc23)cc1 (stereo not drawn) returned FBPA Giardia inh inactive.
CCOC(=O)C1=C(O)/C(=C\c2ccc(CNC(=O)C(=O)Nc3ccccc3)o2)N=C1C was read as HCMV inh -74, Marburg entry inh inactive, Lassa entry inh inactive, FBPA Giardia inh inconclusive, HCV inh inactive and FMDV inh inactive.
For Cc1cc(C)cc(NC(=O)NCCn2nnc3cc(S(=O)(=O)N(C)C)ccc32)c1 the results were HCMV inh inactive, Lassa entry inh inactive and FMDV inh inactive.
`C#CCOCCOCCOCCNc1nc(N2CCN(C(=O)CCCCCCCCCCNC(=O)Cn3cc(C[C@@H](C)O)nn3)CC2)nc(N2CCN(C(=O)CCCCCCCCCCNC(=O)[C@H](CO)n3cc(CCCSC)nn3)CC2)n1` gave HCMV inh -85, HCV inh inactive and FMDV inh inactive.
For C[C@H]1Cc2c(COc3ccccc3)nc3c(c2CO1)CN(S(=O)(=O)c1ccc(C#N)cc1)CC3 the results were FBPA Giardia inh inactive[12.9 µM].
COc1cccc(-c2cc3nc(C)cc(N4CCN(C(=O)c5ccoc5)CC4)n3n2)c1 was read as HCMV inh inactive and FMDV inh inactive.
Screening O=C(NCc1cccc(Cl)c1)c1cccc2c(-c3cccnc3)coc12 returned HCMV inh inactive and FMDV inh inconclusive.
`Cc1nc(SC(C)C(=O)Nc2ccccc2Cl)cc(-c2ccccc2)n1` (stereo not drawn) gave HCMV inh -70.2, Marburg entry inh inconclusive, Lassa entry inh inconclusive and FMDV inh inactive.
For COc1ccc(CC(=O)Nc2ccc(S(=O)(=O)NC(C)C)cc2)cc1 the results were HCMV inh inactive, Marburg entry inh inactive, Lassa entry inh inactive, FBPA Giardia inh inactive, HCV inh inconclusive and FMDV inh inactive.
For COc1ccc(C2C(=O)N(C3CCCCCC3)CC(=O)N2Cc2ccccc2)cc1 (stereo not drawn) the results were HCMV inh -67.3, Lassa entry inh inconclusive and FMDV inh inactive.

Source: PubChem (National Center for Advancing Translational Sciences (NCATS))
